# Bioassay records (PubChem BioAssay)
# An excerpt weighted towards active compounds, which were near 3.9% of everything screened.
# BRCA1 expr act: qHTS Assay to Identify Small Molecule Activators of BRCA1 Expression | MCF7-BRCA1-FFLuc reporter, luminescence, 48 h; response scale: scaled: vehicle 0%, 10 µM genistein 100% | Potency, µM (titrated, usually from 46.1 µM), for inactives: top-dose activation, hits mostly activators | 380,000 compounds, 1.1% hits | AID 624202, 2012; also: nearly all actives have a fitted effect of over 80% in size
#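 Luminescence from a BRCA1-driven firefly luciferase in MCF7 cells was read after 48 h compound exposure at 37 C. Data normalized against DMSO and a 10microM genistein activation control, then curve-fitted across the titration.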
# Tb PFK block: qHTS Assay to Find Inhibitors of T. brucei phosphofructokinase | ATP-dependent 6-phosphofructokinase (Trypanosoma brucei brucei), O15648 | T. brucei PFK, ADP-Glo luminescence | Potency, µM (doses to about 57.5 µM), for the others: at the highest dose activity, negative = inhibition, hits mostly inhibitors | 330,000 compounds, 0.17% hits | AID 485367, 2010;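 also: 0% = uninhibited 1x PFK enzyme wells and -100% = no-enzyme wells; nearly all actives have a fitted effect of over 60% in size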
# Target sequence (O15648 whole entry, looked up): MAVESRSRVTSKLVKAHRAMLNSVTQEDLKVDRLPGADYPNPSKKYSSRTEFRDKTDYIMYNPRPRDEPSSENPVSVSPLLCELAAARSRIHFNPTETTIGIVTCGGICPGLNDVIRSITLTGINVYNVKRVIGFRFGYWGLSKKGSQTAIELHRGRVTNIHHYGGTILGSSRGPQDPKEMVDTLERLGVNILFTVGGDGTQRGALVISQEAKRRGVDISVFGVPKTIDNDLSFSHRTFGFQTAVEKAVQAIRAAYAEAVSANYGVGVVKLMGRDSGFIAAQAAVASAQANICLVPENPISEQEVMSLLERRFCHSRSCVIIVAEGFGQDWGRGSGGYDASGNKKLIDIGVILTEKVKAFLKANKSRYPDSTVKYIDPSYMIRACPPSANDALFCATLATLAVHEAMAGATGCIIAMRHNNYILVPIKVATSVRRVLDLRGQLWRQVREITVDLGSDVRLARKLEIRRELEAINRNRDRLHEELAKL
#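 PFK 1.25 nM, F6P 0.5 mM, ATP 0.1 mM, 0.1 M TEA pH 8.0, 5 mM MgCl2, 0.01% Tween20, 0.1% BSA; 45 min RT. ADP-Glo readout. qHTS titration up to 57 uM; curves fitted, compounds curve-classed.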
# PLK1 PBD block: qHTS for Inhibitors of PLK1-PDB (polo-like kinase 1 - polo-box domain): Primary Screen; 360,000 compounds, 2.8% hits; Potency, µM, inactives show max response, negative = inhibition, usual class: inhibitors; Serine/threonine-protein kinase PLK1 (Homo sapiens), P53350; Plk1 PBD binding of FITC phosphopeptide, fluorescence polarization; AID 720504, 2013; also: series mostly up to about 57 µM; % is scaled to controls: 0 for no effect and ±100 for the full control effect; nearly all actives have a fitted effect of over 65% in size
# VDR inh: Inhibitors of the vitamin D receptor (VDR): qHTS | Vitamin D3 receptor (Homo sapiens), P11473 | VDR-SRC2-3 peptide fluorescence polarization, 2 h | Potency, µM, for the others: max response, negative = inhibition, actives largely listed as inhibitors | 400,000 compounds, 0.93% hits; also: % is scaled to controls: 0 for no effect and ±100 for the full control effect
#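 VDR–SRC2-3 interaction, FP format. Cmpds 23 nl via pintool, brief spin, 2 h ambient incubation.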
# Active calls of the source: *; ? = inconclusive; . = not tested or not shown; ! = a repeat was not active. Calls follow the shape of the dose curve; as a rule, active = well fitted curve in the direction sought with a large enough effect; inconclusive = small, poorly fitted or top-dose-only effect, or another doubt; inactive = no such curve, though single readings can be large; an effect the other way counts as inactive or inconclusive. Potency is read from the fitted curve at half-maximal effect.
SMILES,BRCA1 expr act,Tb PFK block,PLK1 PBD block,VDR inh
CN(C)C(CNC(=O)C1CCN(S(=O)(=O)c2ccccc2)CC1)c1ccccc1 (stereo not given),4.3%,2.7%,33.6µM*,-15.7%
CC(C)c1nnc(NC(=O)COc2ccc3c(c2)OCO3)s1,11.2µM*,-0.5%,-27.1%,-10.4%
CS(=O)(=O)N1Cc2cc(C(=O)NCC3CC3)nc(-c3cccc(-c4cccnc4)c3)c2[C@H]1CCO,15.1%,.,-3.9%,.
Cc1cc(CNC(=O)C2CCC(=O)N(CCc3cccc(F)c3)C2)nn1C (stereo not given),-1.1%,-3.2%,-3.6%,-0.4%
Cc1ccc(NC(=O)C2C(c3ccccc3)C2(Cl)Cl)c(C)c1 (stereo not given),-36.2%,-0.3%,21.2µM*,?
O=C(NC1CC1)c1sc2cc([N+](=O)[O-])ccc2c1Cl,52.9%,0.1%,1.1%,-7.6%
CC(C)CC(=O)O/N=C1\C(=O)N(c2ccccc2)c2ccccc21,-11.6%,1.0%,29.9µM*,-19.1%
CCCCCC1(C(=O)OCC)CC(CSC(=N)N)OC1=O (stereo not given),-21.1%,-2.4%,29.9µM*,-20.5%
CC(C)NC(=O)Nc1ccc2c(c1)CC(=O)N([C@@H](C)CO)C[C@H](C)[C@@H](CN(C)C(=O)NC1CCCCC1)O2,5.6%,-2.8%,-15.0%,89.1µM*
O=C(Nc1ccc(F)c(Cl)c1)Nc1nnc([C@@H]2O[C@H](CO)[C@@H](O)[C@H]2O)s1,17.3%,.,-6.4%,.
COC(=O)c1cc(=O)n(CCc2ccccc2F)c(=Nc2ccc(F)c(Cl)c2)s1,-82.8%,0.4%,-3.4%,-5.4%
O=C(Nc1cccc(O)c1)c1cc(-c2ccccc2Cl)on1,6.8%,-1.1%,-7.3%,-4.0%
O=[N+]([O-])c1ccc(NNC(=S)Nc2ccccc2)cc1,-31.7%,-26.8%,?,44.7µM*
Cc1ccc(NS(=O)(=O)c2cc(NC(=O)c3ccc4c(c3)NC(=O)CS4)ccc2Cl)c(C)c1,-70.2%,-10.2%,5.97µM*,-22.9%
Cc1noc(C)c1COc1ccc(C(=O)Nc2ncccc2O)cc1,-6.8%,28.6%,-0.7%,9.9%
O=C(NCCn1cc(SCC(=O)N2CCOCC2)c2ccccc21)c1ccccc1,44.9%,-0.9%,-17.1%,-1.0%
CCc1cccc(NC(=O)CSc2nncn3c2cc2sccc23)c1,.,.,.,-8.0%
Cn1cnc2cc(NCc3ccccc3Cl)ccc21,7.94µM*,0.7%,0.1%,14.7%
O=C(NC1CCCC1)C(=O)N(Cc1cccnc1)C(C(=O)NC1CCCC1)c1ccco1 (stereo not given),-4.8%,3.5%,2.8%,11.6%
Nc1ccc(N2CCCCC2)c(Cl)c1,9.6%,2.9%,-15.2%,2.7%
COc1ccc(NC(=O)Nc2c[nH]c(=O)[nH]c2=O)c(OC)c1,.,.,.,16.5%
COc1ccc(CCN2CC(C(=O)NCCc3ncccc3C)CCC2=O)cc1 (stereo not given),11.2%,.,-13.6%,.
O=C(CSc1ncccn1)N1CCCCCC1,-1.3%,2.7%,-0.6%,2.7%
CCN(CCCNC(=O)CCc1nc(-c2ccc(C)cc2)no1)c1cccc(C)c1,-14.6%,3.1%,23.8µM*,-15.2%
COc1ccc(-n2c(Cc3cccn3C)nnc2SCC(=O)Nc2ccccc2OC)cc1,4.2%,0.5%,-25.5%,6.6%
SMILES,BRCA1 expr act,Tb PFK block,PLK1 PBD block,VDR inh
C=C1C(=O)O[C@@H]2[C@H]3O[C@]3(C)CCC=C(C)CC[C@@H]12,.,.,.,35.5µM*!
Oc1ccc(-c2nnc(SCc3ccccc3)o2)cc1,10µM*,-3.0%,-6.3%,-3.1%
O=C(Nc1ccc(Cc2ccc(NC(=O)C3CC3)cc2)cc1)C1CC1,-5.6%,-1.4%,26.7µM*,-6.0%
Cc1ccccc1Oc1ccc(Oc2ccccc2C)nn1,7.08µM*,1.3%,-9.1%,8.2%
Cc1cc(SCC(=O)NN=C2CCN(C(C)C)CC2)c(C)cc1Br,-16.5%,-3.7%,-8.8%,-11.9%
Cc1ccc2c(c1)cc(CN(Cc1ccco1)C(=O)COc1ccccc1)c1nnnn12,-65.2%,-3.0%,23.8µM*,-9.2%
COc1ccc(-c2cnnn2-c2ccc(NC(=O)c3c(F)cccc3F)cc2)cc1,.,.,.,19.8%
Cc1nc(-c2ccc(NC(=O)c3ccc(Br)o3)cc2)cs1,11.2µM*,-20.7%,-6.9%,-13.2%
CC(=O)Oc1cc(-c2coc3cc(OC(C)=O)c(OC(C)=O)c(OC(C)=O)c3c2=O)cc(OC(C)=O)c1OC(C)=O,.,.,.,17.8µM*
